Assay outcomes: PubChem BioAssay, NMMLSC
Sampled rows, rich in hits. Any-hit rate of the full collection: about 2.5%.
MEKK2 mut-MEK5: MEK5 binding signal on mutant MEKK2 PB1, primary screen, biochemical, multiplex bead flow cytometry, Alexa488-MEK5; Alexa488-MEK5 binding to MEKK2 mutant; percent response, % at 10 µM; 290,000 tested, 0.35% active; in the data active means percent response above about 24%, passing the limit was not always enough
MEKK2 WT-MEK5: modulators of MEK5 binding to wildtype MEKK2, primary screen, biochemical, multiplex bead flow cytometry, Alexa488-MEK5; Alexa488-MEK5 binding to MEKK2 WT; actives lie on both sides; binding response (% of control), % at 10 µM; 290,000 tested, 1.1% active; in the data active means binding response below about 67% or above about 130%
GRK2 aptamer HTS: compounds blocking aptamer binding on GRK2 – biochemical, human GRK2, bead flow cytometry, HTS, primary screen. Beta-adrenergic receptor kinase 1 (Homo sapiens), P25098. FAM-aptamer displacement from GRK2. 330,000 tested, 0.59% active. AID 488847, 2010. inhibition of aptamer binding, % at 10 µM;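 active means inhibition of aptamer binding above 40%, roughly 3 SD of noise, on plates passing a quality check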;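 further: median bead fluorescence of bound FAM aptamer so fluorescent compounds give negative values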
Target sequence (P25098 whole entry, looked up): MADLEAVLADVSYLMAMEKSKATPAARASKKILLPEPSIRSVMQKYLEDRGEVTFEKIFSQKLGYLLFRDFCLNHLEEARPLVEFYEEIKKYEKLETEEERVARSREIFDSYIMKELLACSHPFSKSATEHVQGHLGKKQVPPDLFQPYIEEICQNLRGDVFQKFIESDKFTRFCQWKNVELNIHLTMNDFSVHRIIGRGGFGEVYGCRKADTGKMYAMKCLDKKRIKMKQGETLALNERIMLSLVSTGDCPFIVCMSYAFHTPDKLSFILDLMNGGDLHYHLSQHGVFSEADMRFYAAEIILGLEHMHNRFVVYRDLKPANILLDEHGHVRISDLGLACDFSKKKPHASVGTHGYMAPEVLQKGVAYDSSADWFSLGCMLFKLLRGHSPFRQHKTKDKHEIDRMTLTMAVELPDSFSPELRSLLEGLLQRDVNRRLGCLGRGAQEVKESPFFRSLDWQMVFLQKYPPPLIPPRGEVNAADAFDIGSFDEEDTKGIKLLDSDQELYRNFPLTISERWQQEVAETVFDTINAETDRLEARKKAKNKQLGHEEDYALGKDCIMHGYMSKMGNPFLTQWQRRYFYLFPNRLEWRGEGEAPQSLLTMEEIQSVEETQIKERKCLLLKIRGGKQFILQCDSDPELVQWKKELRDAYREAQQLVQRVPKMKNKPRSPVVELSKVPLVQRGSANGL
MEKK3 PB1 HTS: modulators of MEKK3-MEK5 PB1 binding, primary screen, biochemical, wildtype MEKK3, multiplex bead flow cytometry, Alexa488-MEK5; Mitogen-activated protein kinase kinase kinase 3 (Homo sapiens), Q99759; bead-based flow cytometry, Alexa488-MEK5 binding to MEKK3; actives lie on both sides; 0 = blocked by unlabeled MEK5, 100 = vehicle; binding response (% of control), % at 10 µM; 290,000 tested, 1.4% active;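 active means binding response more than 3 SD above or below the average of its plate-row segment, actives on both sides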;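 further: Alexa488 bead fluorescence after subtracting the streptavidin-only scavenger bead signal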
MEKK2wt confirm: modulators of MEK5 binding to wildtype MEKK2, confirmation, biochemical, single concentration, multiplex bead flow cytometry; shares compounds with MEKK3 PB1 HTS; Alexa488-MEK5 binding to MEKK2 WT; actives lie on both sides; binding response (% of control), % at 10 µM; 5,900 tested, 2.4% active; in the data active means binding response below about 16% or above about 210%; inactive means in between
MEKK2mut-MEK5: mutant MEKK2 PB1-MEK5 binding signal retest – biochemical, single concentration, multiplex bead flow cytometry, confirmation; percent response, % at 10 µM; Alexa488-MEK5 binding to MEKK2 mutant; 5,900 tested, 2% active; shares compounds with MEKK3 PB1 HTS; in the data active means percent response mostly above about 71%, no sharp cut-off; inactive means mostly below about 38%;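 further: higher means compound restores mutant binding toward wildtype level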
MEKK3-MEK5 inh: MEKK3 wild-type PB1 binding to MEK5, inhibitors, confirmation, biochemical, bead multiplex flow cytometry, single concentration, wildtype. shares compounds with MEKK3 PB1 HTS. AID 1894, 2009. 5,900 tested, 1.8% active. Alexa488-MEK5 binding to MEKK3; hits give low values. binding response (% of control), % at 10 µM;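 active means binding response below 72% of control, or above a set upper limit, though filed actives all read lower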;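 further: 100% = DMSO only wells and 0% = binding blocked by excess unlabeled MEK5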
GRK2 inh confirm: GRK2 aptamer-displacing inhibitors, retest, confirmation, biochemical, cherry pick 1, bead flow cytometry; shares compounds with GRK2 aptamer HTS; 2,000 tested, 4% active; bead-bound GRK2, FAM-aptamer displacement; aptamer displacement, % at 10 µM;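 active means aptamer displacement above 40%, near three times the noise of non-fluorescent compounds, on plates passing quality checks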;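 further: negative values mostly reflect intrinsic compound fluorescence rather than true enhancement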
Aptamer quench: fluorescent aptamer quenching in GRK2 counter-screen dose response. AID 504521. fluorescence change (kMESF span), kMESF (concentration not given with the values). Fluorescent RNA aptamer beads, flow cytometry; hits give high values. shares compounds with GRK2 aptamer HTS. 110 tested, under 10 active;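 active means compounds whose bead fluorescence drops by more than 37 kMESF across the dose range, marking them as dye quenchers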
FAM quench CP1: counter-screen for GRK2 aptamer inhibitors: fluorescent aptamer quenchers; AID 504580; 2,000 tested, under 10 active; fluorescence response (% of DMSO), % at 10 µM; Carboxyfluorescein RNA aptamer on beads, flow cytometry quenching; hits give low values; shares compounds with GRK2 aptamer HTS;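 active means compounds that quench the bead-bound fluorescent RNA probe, cutting fluorescence to under half of the solvent control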;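 further: counterscreen run without GRK2 so only probe quenching by compound is measured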
GRK2 confirm 2: GRK2 aptamer-displacing inhibitors, hit retest, confirmation, biochemical, cherry pick 2, bead flow cytometry | shares compounds with GRK2 aptamer HTS | bead-bound GRK2, FAM-aptamer displacement | inhibition of aptamer binding, % at 10 µM | 360 tested, under 10 active | AID 504782, 2011;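 active means inhibition of aptamer binding above 40%, about triple the noise seen with nonglowing compounds, on plates passing quality control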;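 further: negative values mostly come from compounds that fluoresce themselves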
Aptamer quench3: fluorescence quenching of FAM-labeled RNA aptamer, dose response, artefact control for GRK2 aptamer inhibitor project, biochemical, flow cytometry, cherry pick 2; shares compounds with GRK2 aptamer HTS; Streptavidin beads; change in fluorescence (kMESF span), kMESF (no concentration beside the values); 25 tested, under 10 active;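 active means compounds quenching the bead-bound labeled aptamer, with fluorescence dropping by more than 37 kMESF over the dose range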
FAM quench CP2: quenches fluorescent RNA aptamer, GRK2 hit artifact; shares compounds with GRK2 aptamer HTS; carboxyfluorescein RNA aptamer beads, flow cytometry quenching; hits give low values; fluorescence response vs DMSO, % at 10 µM; 360 tested, under 10 active; AID 588494;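 active means response vs DMSO under 50%, meaning signal dropped by over half, treated as fluorescence quencher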;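 further: labelled aptamer on streptavidin beads without GRK2 as a quench counter-screen; 100% = bead fluorescence of DMSO wells and lower means quenching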
FAM quench DR: quenchers of FAM-labeled RNA aptamer fluorescence, dose response, artefact control for GRK2 aptamer binding project, biochemical, powder set 1, flow cytometry; fluorescence ratio to DMSO, % at 11.1 µM; Bead-bound FAM RNA aptamer fluorescence quenching; hits give low values; 35 tested, under 10 active; shares compounds with GRK2 aptamer HTS;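 active means compounds that dim the fluorescent label, raw bead signal shifting by over 33 units between lowest and highest dose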
* marks the source's active call; other numbers are inactive results; . = not tested or not shown; [ ] = another dose, or the depositor's remark.

SMILES	MEKK2 mut-MEK5	MEKK2 WT-MEK5	GRK2 aptamer HTS	MEKK3 PB1 HTS	MEKK2wt confirm	MEKK2mut-MEK5	MEKK3-MEK5 inh	GRK2 inh confirm	FAM quench CP1	others
Cc1cc(NC(=O)c2sc(Nc3ccc(F)c(Cl)c3)nc2N)no1	-2.0	101.0	3.0	105.0	.	.	.	.	.
Cc1cc2cc(CNS(=O)(=O)c3ccccc3)ccc2n1C	-20.0	39.0*[inhibitor]	54.0*	61.0	50.0	-14.0	73.0	3.0	84.0
Cc1cc(C(=O)Cn2nc(C(=O)O)c3ccccc3c2=O)c(C)n1CCc1ccc(Cl)cc1	-7.0	89.0	0.0	88.0	.	.	.	.	.
CCOC(=O)c1nsnc1NCCSC(=N)N	-1.0	105.0	3.0	103.0	.	.	.	.	.
CCOc1ccccc1NC(=O)CCS(=O)(=O)c1ccc(Br)cc1	-12.0	93.0	98.0*	81.0*[inhibitor]	95.0	-6.0	96.0	92.0*	95.2	Aptamer quench=-4;Aptamer quench3=0.2;FAM quench DR=100.0
O=C(CNC(=O)c1ccccc1)N/N=C/c1ccccc1Cl	1.0	112.0	47.0*	129.0*	96.0	0.0	100.0	-1.1	97.1
Cc1ccc(CNC(=O)CN(C(=O)C2(C)CC(=O)N=C3C=CC=CN32)c2ccccc2F)cc1 (stereo not given)	-6.0	97.0	0.0	99.0	.	.	.	.	.
CCC(=O)Nc1cccc(C2=NOC3(C2)C[C@H](C(N)=O)N(C(=O)CC#N)C3)c1 (stereo not given in full)	-2.0	95.0	0.0	78.0*[inhibitor]	80.0	-14.0	79.0	.	.	GRK2 confirm 2=-34.7;FAM quench CP2=101.0
O=C(Nc1ccc(Cl)c(Cl)c1)C1C2C=CC3(O2)C1C(=O)N(CCN1CCCCC1)C3C(=O)NC1CCCCC1 (stereo not given)	13.0	115.0	0.0	104.0	.	.	.	.	.
CC(=O)Oc1ccc(C(=O)[C@H]2[C@H]3C(=O)N(c4cccc5ccccc45)C(=O)[C@H]3[C@@H]3C=CC=NN32)cc1	0.0	101.0	73.0*	179.0*	101.0	2.0	103.0	.	.	GRK2 confirm 2=7.8;FAM quench CP2=101.0
Cc1noc(C)c1COc1cccc(C(=O)NCc2cccc(Cl)c2)c1	8.0	109.0	5.0	108.0	.	.	.	-2.6	99.6
COc1ccc(C2(c3ccc(OC)cc3)NC(=O)N(CC(=O)N(C)C)C2=O)cc1	-7.0	93.0	1.0	100.0	.	.	.	.	.
CCOC(=O)C1CN(S(=O)(=O)c2cccs2)c2ccc(CC(=O)OC)cc2O1 (stereo not given)	6.0	105.0	3.0	99.0	.	.	.	.	.
O=C(Cn1c(C(F)(F)F)nc2ccccc21)OCC(=O)c1c[nH]c2ccccc12	10.0	63.0*[inhibitor]	80.0*	101.0	96.0	1.0	97.0	.	.	GRK2 confirm 2=-43.0;FAM quench CP2=102.0
O=C(NCC(=O)N(CC1CCCO1)C(C(=O)NC1CCCCC1)c1ccccc1)c1cccs1 (stereo not given)	-1.0	99.0	2.0	98.0	.	.	.	.	.
Cc1c(C(=O)OC(C)C)sc(N)c1C(=O)OC(C)C	0.0	104.0	70.0*	131.0*	102.0	-2.0	102.0	.	.	GRK2 confirm 2=-3.9;FAM quench CP2=97.0
CCC(C)(C)NC(=O)C(c1ccc(F)cc1)N(Cc1cccs1)C(=O)c1cnccn1 (stereo not given)	-10.0	88.0	0.0	101.0	.	.	.	.	.
Cc1cc2ccccc2n1CCNC(=O)c1ccccc1	-33.0	75.0	100.0*	66.0*[inhibitor]	30.0	-32.0	59.0*	29.5	102.1	Aptamer quench=-1.8
Cc1cccc2[nH]c(CN(C)Cc3nc(CC4CC4)no3)nc12	-8.0	94.0	1.0	101.0	.	.	.	.	.
Cc1occc1-c1nnc(SCC(=O)Nc2ccccc2)n1CCc1ccccc1	10.0	106.0	0.0	106.0	.	.	.	.	.
Cc1ccc2[nH]c3c(c2c1)CCCC3NCCO (stereo not given)	2.0	109.0	2.0	101.0	.	.	.	.	.
C=CCSC1=C(C#N)C(c2ccccc2OCC)CC(=O)N1 (stereo not given)	-22.0	-8.0*[inhibitor]	37.0	0.0*[inhibitor]	111.0	7.0	105.0	1.0	100.6
O=C(NCc1cccs1)c1cc(-c2ccc(O)cc2)on1	-17.0	55.0	79.0*	46.0*[inhibitor]	101.0	1.0	105.0	-2.9	98.2
CC(C)(C)n1cnc2cc(NCc3ccc(Br)cc3)ccc21	20.0	137.0*	0.0	112.0	145.0	35.0	105.0	-5.2	96.2
O=C(Nc1ccc(N2CCCC2)c(Cl)c1)c1cccnc1	4.0	108.0	60.0*	104.0	.	.	.	-14.2	37.2*
CCCCCC(=O)Nc1cccc(C2=NOC3(C2)C[C@H](C(N)=O)N(C(=O)COc2ccc(Cl)cc2)C3)c1 (stereo not given in full)	-1.0	6.0*[inhibitor]	1.0	3.0*[inhibitor]	99.0	-5.0	99.0	.	.	GRK2 confirm 2=10.6;FAM quench CP2=98.0
Cn1c(=O)n(C)c2cc(S(=O)(=O)NCCO)ccc21	-1.0	101.0	0.0	103.0	.	.	.	.	.
